# Bioassay records deposited in PubChem by National Center for Advancing Translational Sciences (NCATS).
# A selection: hits, their analogues and other compounds. The true share with any hit is near 21%.
# Shiga inhibitor: A qHTS for Small Molecule Inhibitors of Shiga Toxin; Vero cells, Shiga toxin protein synthesis inhibition reporter; inhibition, % at 38.7 µM; actives 9.2% (n = 290,000); AID 2315, 2010; in the data active = inhibition mostly above about 28%, no sharp cut-off; inactive = mostly below about 43%; note: 0% is about no effect
# HCV inhibitor: qHTS Assay for Inhibitors of Hepatitis C Virus (HCV); Huh7.5.1 HCVcc-Cre infection, luciferase reporter, 44 h; Potency, µM (doses to about 41.8 µM), for the others: at the top dose activity change, negative = inhibition, hits mostly inhibitors; AID 651820, 2012; actives 3.4% (n = 340,000); note: potency is the fitted concentration of half-maximal effect; % is set by controls: 0 for no effect and ±100 for the full control effect
#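 Cells (1,000/well) were plated 4 h before compound, then infected with HCVcc-Cre virus (~0.5 moi). After 44 h further culture, infection was read as luciferase luminescence following a 15 min substrate incubation at room temperature.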
# Pf growth 48h: Primary qHTS for delayed death inhibitors of the malarial parasite plastid, 48 hour incubation | P. falciparum luciferase growth in erythrocytes, 48 h | Potency, µM (top dose mostly 28.7 µM), inactives show top-dose activity change, negative = inhibition, actives largely listed as inhibitors | actives 5.9% (n = 310,000) | AID 504832, 2011; note: potency is the fitted concentration of half-maximal effect; % is set by controls: 0 for no effect and ±100 for the full control effect
#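 In quantitative HTS format, infected erythrocytes bearing luciferase-reporter parasites were treated for a single generation at 37 C. Luminescence after adding detection reagent served as the growth measure.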
# Cycloheximide cs: Cycloheximide Counterscreen for Small Molecule Inhibitors of Shiga Toxin. cell reporter, cycloheximide protein synthesis inhibition counterscreen. max response, %. actives 12% (n = 300,000). AID 2314, 2010; in the data active = max response mostly above about 13%, no sharp cut-off; inactive = mostly below about 14%; note: read at 38.3 µM for the half of the compounds with a filed dose; 0% is about no effect
# Pf growth 96h: Primary qHTS for delayed death inhibitors of the malarial parasite plastid, 96 hour incubation; Potency, µM (series often up to 28.7 µM), inactives show at the top dose activity change, negative = inhibition, actives largely listed as inhibitors; actives 6.9% (n = 320,000); P. falciparum luciferase reporter growth, 96 h; AID 504834, 2011; note: potency is the fitted concentration of half-maximal effect; % is set by controls: 0 for no effect and ±100 for the full control effect
#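 Two parasite generations (96 h, 37 C, 5% CO2) of compound exposure in infected erythrocytes (0.05% parasitemia, 2% hematocrit). Luciferase-reporter P. falciparum; decreased luminescence indicates inhibited growth, aimed at apicoplast-acting delayed death.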
# HCMV antiviral: qHTS Assay for inhibitors of the human cytomegalovirus (HCMV). HFF cells, HCMV-luciferase reporter, 72 h; hits give low values. activity change, negative = inhibition, % at 57.5 µM. actives 4.5% (n = 410,000). AID 1259415, 2018; in the data active = activity change below about -60%; inconclusive = no clear call, values can overlap the other calls; inactive = above about -39%; note: % is set by controls: 0 for no effect and ±100 for the full control effect
#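 HFF cells seeded 16 h at 37C, treated with compounds, infected with luciferase-reporter HCMV at MOI 1 PFU/cell; luciferase read at 72 h post infection, normalized to buffer-only and Salinomycin controls.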
# An asterisk follows results filed as active; i = inactive; u = inconclusive; x = no result shown; [ ] = dose if it differs, or a comment. Unless noted, calls come from the whole dose curve; as a rule, active = well fitted inhibition curve with a large enough effect; inconclusive = small, poorly fitted or top-dose-only effect, or another doubt; inactive = no such curve, though single readings can be large or run the other way.
SMILES,Shiga inhibitor,HCV inhibitor,Pf growth 48h,Cycloheximide cs,Pf growth 96h,HCMV antiviral
O=c1c2ccccc2nc(/C=C/c2ccc(Br)cc2)n1CCCO,12.9,u,u,13.9,7.5%,-71.2*
C#CCN(C[C@@H]1[C@@H](OC(=O)NCCCCCC)[C@@H](OC(=O)NCCCCCC)Cn2c(=O)n(CCCCCC)c(=O)n21)S(=O)(=O)c1ccc(C)cc1,x,x,x,x,x,-9.7
CCCCCCN(CCCCCC)C(=O)Cc1c(-c2ccc(F)cc2)[nH]c2ccccc12,x,u,5.86µM*,x,u,-5.1
CC(=O)OCc1cnc(C)c2oc(=O)c(C(=O)Nc3cccc(F)c3)cc12,x,x,x,x,x,3.1
Cc1ccc(-c2ccc(CN3C(C)C(=O)N(Cc4cn(Cc5ccco5)nn4)CCS3(=O)=O)cc2)c(C)c1 (stereo not given),x,x,x,x,x,-35.9
CN(C)/C=C/C(=O)c1ccc(S(=O)(=O)c2ccccc2)cc1,33.8,17.5%,-21.0%,10.3,u,-17.6
Cc1ccc(Cl)cc1N1CCN(C(=O)CCc2nnc3n(C)c(=O)c4ccccc4n23)CC1,x,x,x,x,x,8.0
c1ccc2c(c1)ccc1[nH]c3c(c12)CCCC3,x,u,x,x,x,57.0
COc1ccc(NC(=O)NNC(=O)COc2ccc3ccccc3c2)cc1OC,-5.6,16.5%,16.0%,-0.5,14.5%,-0.1
COC(=O)CCc1c(C)nn(-c2ccccc2)c1C,63.7*,5.3%,19.0%,25.2*,x,-7.2
Cc1ccccc1CC(=O)N1CC(C)OC(C)C1 (stereo not given),-7.0,11.0%,6.3%,-2.6,50.3%,7.8
CCc1nn2cc(-c3ccccc3)nc2s1,4.7,7.4%,-11.6%,6.4,x,2.2
CC(C(=O)OCC(=O)c1ccc(Br)cc1)N1C(=O)C2C3CCC(C3)C2C1=O (stereo not given),-7.1,5.8%,23.7%,-2.3,11.7µM*,-24.9
Cc1ccc(C(=O)NC2CCN(CC(=O)Nc3cccc([N+](=O)[O-])c3)CC2)cc1,-4.4,u,-11.6%,-2.7,-26.6%,10.9
COc1ccc(-c2[nH]ncc2-c2ccc3c(c2)OCCO3)c(O)c1,-18.9,u,u,-1.8,38.3%,-82.0*
CCOC(=O)CNS(=O)(=O)c1cc(-c2nnc(Nc3ccc4c(c3)OCO4)c3ccccc23)ccc1C,-5.3,u,2.33µM*,1.4,u,-65.2*
Cc1ccccc1NC(=S)N(Cc1cccnc1)Cc1ccco1,-7.2,-6.6%,u,-2.0,1.85µM*,-13.4
Cc1ccc(-c2nnc(Nc3ccc(CC(N)=O)cc3)c3ccccc23)cc1S(=O)(=O)NCC1CCCO1 (stereo not given),9.1,-5.3%,0.828µM*,-1.5,u,0.0
Cc1ccc(S(=O)(=O)Cn2nnnc2C(c2ccccc2)N2CCN(c3ncccn3)CC2)cc1 (stereo not given),-4.8,5.8%,9.28µM*,-3.0,73.1%,0.8
CCCNC(=O)c1ccc(Cn2cc(-c3ccc(OC)cc3)nc2C(C)N)cc1 (stereo not given),x,-4.2%,u,x,u,74.5
COc1ccccc1NC(=O)c1c(Nc2ccccc2C)sc(C(=O)Nc2cccc(Cl)c2)c1N,9.3,12.6µM*,u,-1.4,10.4µM*,-97.5*
COc1ccccc1C(C)NC(=O)Cc1ccc(S(=O)(=O)N2CCOCC2)s1 (stereo not given),x,-10.3%,u,x,-4.1%,23.9
CN(C)C(=O)Nc1ccc(Oc2ccc(Cl)cc2)cc1,14.5,x,x,19.6*,x,x
c1csc(-c2noc(COc3ccc4c(c3)CCCC4)n2)c1,89.2*,-19.4%,77.5%,41.1*,u,35.9
Cn1c(=O)c2c(nc(CN3CCN(C(=O)c4ccco4)CC3)n2CC(=O)C(C)(C)C)n(C)c1=O,-8.7,13.2%,-17.0%,-4.5,0.0%,3.2
SMILES,Shiga inhibitor,HCV inhibitor,Pf growth 48h,Cycloheximide cs,Pf growth 96h,HCMV antiviral
O=C1Nc2ccc(Br)cc2C12NNc1ccccc1O2 (stereo not given),18.6,5.2%,19.2%,10.9,2.6%,-29.6
COc1ccc(-c2c[n+]3c4n2CCCCC4=C(c2ccccc2)C3)cc1,-5.4,-27.4%,u,-3.5,6.57µM*,-101.6*
CCOc1ccc(S(=O)(=O)Nc2ccc(C(=O)N(CC)CC(=O)NCc3cccs3)cc2)cc1,x,x,x,x,x,-72.2*
O=C(CC(=O)c1ccccc1)Nc1ccccn1,76.5*,4.1%,206.9%,43.2*,u,31.9
COc1ccc(C(CCN2CCCC2)c2c(O)cc(OC)cc2OC)cc1 (stereo not given),15.8,-17.9%,u,-5.0,2.94µM*,25.4
Nc1nonc1C(=O)NCCNCc1ccccc1,-8.4,4.0%,x,-1.7,11.7µM*,-18.8
O=C(CN(c1cccc(Cl)c1)S(=O)(=O)c1ccc(Cl)cc1)N1CCc2ccccc2C1,3.8,7.0%,11.7µM*,10.1,61.7%,6.8
Cc1cc(NS(=O)(=O)c2ccc(NC(=O)c3c(F)c(F)c(F)c(F)c3F)cc2)nc(C)n1,-19.0,11.6%,-14.6%,-2.0,u,u
Cc1c(NC(=O)Cc2ccc(Cl)cc2)cccc1-c1nc2cccnc2s1,x,x,x,x,x,-8.6
Cc1ccsc1C(=O)N(c1nc2ccccc2s1)c1c(C)cccc1C,-14.1,u,11.7µM*,-1.4,8.28µM*,u
Cc1cc(C)nc(S/C=C/C(=O)c2ccc(F)cc2)n1,68.0*,x,u,36.6*,-19.2%,x
COc1ccc(-n2c(-c3ccc(Cl)cc3)c[n+]3c2CCCCC3)cc1,-5.9,-8.2%,1.04µM*,-1.4,0.465µM*,-80.0*
O=C(Cc1cccs1)Nc1ccc(N2CCOCC2)cc1,111.0*,29.6%,x,24.4*,99.4%,125.5
CCOc1ccc(C(=O)c2cn(CC(=O)Nc3ccc(F)cc3)c3cc4c(cc3c2=O)OCCO4)cc1,x,x,x,x,x,-1.2
O=C1CC[C@@H](CN(Cc2ccccn2)Cc2nc(Cc3cccc(C(F)(F)F)c3)no2)N1,-12.3,-0.2%,-3.9%,-2.2,25.7%,-3.4
CC(C)(C)c1cc(CCC(=O)NNC(=O)c2ccncc2)cc(C(C)(C)C)c1O,x,u,-3.8%,x,24.3%,-2.5
COc1ccc(NS(=O)(=O)c2cc(NC(=O)c3ccc(=O)[nH]c3)ccc2N2CCCC2)cc1,21.1,u,u,-1.2,u,-74.3*
O=C(c1ccc(F)cc1)[C@@H]1[C@@H](C(=O)c2ccccc2)[C@@]2(C(=O)Nc3ccccc32)[C@H]2c3ccccc3C=CN12,16.0,-6.0%,u,10.9,5.22µM*,x
Cc1nn(-c2cc(Cl)ccc2Cl)c(C)c1C(=O)O,4.8,16.4%,-17.3%[5.75 µM],6.1,38.0%,-2.9
CC(=O)Nc1ccc(NC(=O)COC(=O)c2n[nH]c3ccccc23)cc1,-19.9,-25.0%,14.1%,-0.8,6.6%,-2.7
CCCNC(=O)C(Cc1ccc(C(F)(F)P(=O)(OCC)OCC)cc1)NC(=O)c1ccc(C#N)cc1 (stereo not given),x,-27.6%,x,x,x,26.2
O=C(COC(=O)Cc1cccc(C(F)(F)F)c1)Nc1ccc2[nH]c(=O)[nH]c2c1,x,0.3%,11.2%,x,19.7%,-34.2
